HepG2 viability – counter-screen for TGF-b inhibitors: cytotoxicity in HepG2 cells; Potency, µM (doses to about 46.1 µM), usual class: cytotoxic; HepG2 CAGA-GFP viability, ATP luminescence, 18 h; 0.76% of 410,000 active
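CellTiter-Glo luminescence gave cytotoxicity after 18 hours at 37 degrees C. The cells were HepG2 CAGA-GFP in 1% FBS DMEM, stimulated with 500 pg/mL TGF-beta after compound addition. %Activity was normalised to no-cell wells (complete cell-killing) and DMSO (no toxicity), and curves were fitted and classified.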
ATXN viability – cell viability loss in ATXN counter-screen. S2 cells (HEK-293 line with an ATXN2-luciferase reporter) viability, CellTiter-Fluor protease fluorescence, 24 h. Potency, µM (titrated, usually from 56.7 µM), actives largely listed as cytotoxic. 0.49% of 400,000 active; note: nearly all actives have a fitted effect of over 40% in size
RORgamma inh – inhibitors of mouse ROR gamma transcriptional activity | P51450 | Drosophila S2 Gal4-RORgamma UAS-luciferase reporter, 20 h | Potency, µM (highest dose often 53.6 µM), hits mostly inhibitors | 5.4% of 310,000 active | AID 2551; note: nearly all actives have a fitted effect of over 60% in size
Target sequence (P51450 whole entry, looked up, the tested form may be a part): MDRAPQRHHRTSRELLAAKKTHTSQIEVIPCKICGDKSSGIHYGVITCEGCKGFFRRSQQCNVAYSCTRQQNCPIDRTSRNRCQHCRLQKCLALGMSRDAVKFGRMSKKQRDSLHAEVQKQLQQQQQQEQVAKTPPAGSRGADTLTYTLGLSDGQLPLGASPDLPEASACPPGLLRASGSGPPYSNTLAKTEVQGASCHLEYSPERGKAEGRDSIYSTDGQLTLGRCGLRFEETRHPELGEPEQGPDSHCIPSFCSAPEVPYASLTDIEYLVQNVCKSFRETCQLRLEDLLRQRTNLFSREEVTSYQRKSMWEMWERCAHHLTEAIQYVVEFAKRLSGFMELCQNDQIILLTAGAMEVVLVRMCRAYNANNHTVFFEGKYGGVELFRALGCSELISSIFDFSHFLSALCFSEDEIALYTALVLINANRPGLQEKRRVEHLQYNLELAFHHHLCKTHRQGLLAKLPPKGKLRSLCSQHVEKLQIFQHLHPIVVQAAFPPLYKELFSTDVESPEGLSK
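Read-out: Photinus luciferase luminescence; inhibitors lower reporter signal. Insect Schneider cells with Gal4-ROR gamma fusion under metallothionein promoter, UAS reporter; 700 uM final copper sulfate induction, 20 hr, ambient temperature.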
Gal4-VP16 FLuc – Gal4-VP16 reporter inhibition counter-screen. Potency, µM (top dose mostly 53.6 µM), most hits filed as inhibitors. 3.5% of 310,000 active. Drosophila S2 Gal4-VP16 UAS-luciferase, luminescence, 20 h;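 note: Gal4-VP16 expression switched on by copper sulfate through the metallothionein promoter; nearly all actives have a fitted effect of over 50% in size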
TGFb SMAD3 inh – inhibitors of TGF-b signaling; HepG2 CAGA-GFP TGF-b/SMAD3 reporter, GFP fluorescence, 18 h; TGF-beta stimulated, 500 pg/mL final; Potency, µM (top dose mostly 46.1 µM), usual class: inhibitors; 1.2% of 410,000 active; AID 588855; note: nearly all actives have a fitted effect of over 65% in size
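Per well, imaged GFP fluorescence of HEPG2 CAGA-GFP cells gives the signal; cells get compound, then TGF-beta (500 pg/mL final), 18 h at 37 degrees C; %Activity versus -TGF-beta and +DMSO controls.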
ATXN2 expr inh – reduces ATXN2 reporter expression in HEK-293 cells; HEK-293 ATXN2-luciferase reporter, luminescence, 24 h; Potency, µM (doses to about 57 µM), usual class: inhibitors; 0.72% of 360,000 active; AID 1745845; note: nearly all actives have a fitted effect of over 55% in size
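ATXN2-luciferase reporter cells (luciferase flanked by upstream and downstream ATXN2 gene portions) were treated 24 h at 37 °C with compounds at up to 57 uM. SteadyGlo luminescence gave expression; GF-AFC fluorescence gave viability.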
Large screens that a line does not name were inactive. Most compounds without a hit are left out; they make up all but 6.3% or so of the library. Calls come from the whole dose curve; as a rule, active = well fitted curve in the direction sought with a large enough effect; inconclusive = small, poorly fitted or top-dose-only effect, or another doubt; inactive = no such curve, though single readings can be large; an effect the other way counts as inactive or inconclusive.

CN(CC1CCCO1)S(=O)(=O)c1ccc(C(=O)Nc2ccccc2F)cc1 (stereo not drawn)	none (no result: RORgamma inh, Gal4-VP16 FLuc)
O=C(COc1ccc(Cl)cc1)N1CCN(C(=O)c2cccs2)CC1	RORgamma inh 7.1µM, Gal4-VP16 FLuc 18µM
CC1CCCC(NC(=S)NC(=O)c2cncc(Br)c2)C1C (stereo not drawn)	RORgamma inh 2.8µM, Gal4-VP16 FLuc 5.6µM
CC(=O)OCC#CCSc1nc2ccccc2n1C	RORgamma inh 12.6µM, Gal4-VP16 FLuc inconclusive
COc1ccc(-c2c(-c3ccc(OCC(=O)NN)cc3O)n[nH]c2C(F)(F)F)cc1	RORgamma inh 6.31µM, Gal4-VP16 FLuc 4.47µM, TGFb SMAD3 inh inconclusive
COC(=O)c1ccc(NC(=S)NC(=O)c2c(-c3ccccc3)noc2C)cc1	RORgamma inh 7.1µM, Gal4-VP16 FLuc inconclusive
CCOc1ccc2nc(N/C(N)=N/C(=S)Nc3ccc(C)c(C)c3)nc(C)c2c1	RORgamma inh 1.8µM, Gal4-VP16 FLuc inconclusive
CC(CC(=O)c1ccccc1)=NCCCN=C(C)CC(=O)c1ccccc1	ATXN viability inconclusive (no result: RORgamma inh, Gal4-VP16 FLuc, ATXN2 expr inh)
CS(=O)(=O)c1ccc(/C=C2\C=Cc3ccccc32)cc1	none (no result: ATXN viability, RORgamma inh, Gal4-VP16 FLuc, ATXN2 expr inh)
O=C(Cn1ccc2cc(S(=O)(=O)N3CCCCCC3)ccc21)NCCc1ccc(Cl)cc1	none (no result: RORgamma inh, Gal4-VP16 FLuc)
CC(c1ccccc1)N1CCC(CNC(=S)Nc2cccc(Cl)c2)C1 (stereo not drawn)	ATXN viability inconclusive, RORgamma inh 10µM, Gal4-VP16 FLuc inconclusive, TGFb SMAD3 inh inconclusive, ATXN2 expr inh inconclusive
O=C(CCCc1ccccc1)NCc1cn2ccsc2n1	RORgamma inh inconclusive
C=CCn1c(C(CCCC)CC(O)COCCC)n[nH]c1=S (stereo not drawn)	RORgamma inh 7.08µM, Gal4-VP16 FLuc inconclusive
COc1ccc(S(=O)(=O)N(C)C)cc1NC(=O)CSC(C)C(=O)Nc1cc(C)on1 (stereo not drawn)	ATXN viability inconclusive (no result: RORgamma inh, Gal4-VP16 FLuc, ATXN2 expr inh)
Cc1ccc(NC(=O)c2ccc([N+](=O)[O-])o2)c(C)c1	TGFb SMAD3 inh 12.6µM
Cc1cccc2nc(CNC(=O)CN3Cc4ccccc4OC(c4ccccc4F)C3)cn12 (stereo not drawn)	none (no result: HepG2 viability, RORgamma inh, Gal4-VP16 FLuc, TGFb SMAD3 inh, ATXN2 expr inh)
CCC(O)c1cnc(OCc2ccccc2)nc1OCc1ccccc1 (stereo not drawn)	HepG2 viability 14µM, TGFb SMAD3 inh inconclusive (no result: RORgamma inh, Gal4-VP16 FLuc, ATXN2 expr inh)
CCc1ccccc1NC(=O)c1ccc2c(c1)nnn2C1CCCC1	none (no result: RORgamma inh, Gal4-VP16 FLuc)
CCCCCCCCCCN(CCCCCCCCCC)c1ccccc1	none (no result: ATXN viability, RORgamma inh, Gal4-VP16 FLuc, ATXN2 expr inh)
COc1cc(OC)c2c(c1Cl)O[C@@]1(C2=O)[C@H](C)CC(=O)C[C@@H]1OC	ATXN viability inconclusive (no result: HepG2 viability, TGFb SMAD3 inh, ATXN2 expr inh)
Cc1cccc(NC(=S)NNC(=O)c2cc3c(s2)CCC(C)C3)c1C (stereo not drawn)	RORgamma inh 18µM, Gal4-VP16 FLuc inconclusive
Cc1ccc(OCCNS(=O)(=O)c2ccc(N3CCCC3=O)cc2)cc1C	Gal4-VP16 FLuc 12.6µM, TGFb SMAD3 inh inconclusive
Cn1c(CSc2nc3ccccc3n2C)nc2ccccc21	ATXN viability inconclusive, RORgamma inh 10µM
Cc1ccccc1-n1c(=S)[nH]c2nc3c(cc2c1=O)CCCC3	RORgamma inh 1.3µM, Gal4-VP16 FLuc 4.5µM
CCn1cnc2cc(NCc3cccs3)ccc21	none
Cc1cc(NCCN2CCOCC2)n2nc(C)c(-c3ccccc3)c2n1	RORgamma inh 8.9µM, Gal4-VP16 FLuc 10µM
O=C(NNC(=S)Nc1ccccc1)c1cccnc1	none (no result: RORgamma inh, Gal4-VP16 FLuc)
COC(=O)Cc1cc(=O)n2[nH]c(C)c(-c3ccccc3)c2n1	RORgamma inh 3.5µM, Gal4-VP16 FLuc 4µM
NC(=O)COn1c(SCC(N)=O)nc2ccccc2c1=O	none
CCSc1nc2ccccc2n1C(=O)/C=C/c1ccc(OC)c(OC)c1	ATXN viability 8.91µM, RORgamma inh 7.08µM, Gal4-VP16 FLuc inconclusive, TGFb SMAD3 inh inconclusive, ATXN2 expr inh 7.94µM
Nc1[nH]c2cc([N+](=O)[O-])ccc2c1-c1ccccn1	ATXN viability inconclusive, RORgamma inh inconclusive, Gal4-VP16 FLuc inconclusive

From PubChem
